Experimental findings from PubChem BioAssay AID2405 (Southern Research Specialized Biocontainment Screening …, 2010) are described below.

The nature of this assay: anti-RSV activity of probe candidates, cell-based (AID 2405). As to conditions: RSV cytopathic effect inhibition, HEp-2 cells, hits give high values; at 100 µM unless noted. A general note: Protection from cytopathic effect is a common read-out in antiviral testing.

Unmarked numbers belong to inactive results. The rule behind the calls is not given here.

Take `O=C(CSc1nc2ccccc2c(=O)n1-c1ccc(F)c(Cl)c1)Nc1ccc2c(c1)CCC2`: the maximum inhibition was 6.32%. The same measure for `O=C(CSc1nc2cccc(F)c2c(=O)n1-c1ccccc1)Nc1ccc2c(c1)CCC2`: 20.4%; for `COc1ccc(-c2csc(N(CCCN(C)C)C(=O)c3ccccc3C)n2)cc1`: 0.96% [at 0.2 µM]. Regarding `COc1ccccc1NC(=O)CSc1nc2ccccc2c(=O)n1-c1ccc(F)cc1`, the maximum inhibition is 3.44% [at 6.25 µM]. Next, `COc1ccc(-c2csc(NC(=O)c3ccccc3F)n2)cc1`: 1.37%. Next, `COc1ccc(NC(=O)CSc2nc3ccccc3c(=O)n2-c2ccc(F)cc2)cc1`: 18.6%. As to `O=c1c2cc([N+](=O)[O-])ccc2nc2n1CCC2`, the maximum inhibition was 1.3%. Next, `COc1cccc(NC(=O)CSc2nc3ccccc3c(=O)n2-c2ccc(F)cc2)c1`: 48.3%; `O=C(Nc1nc(-c2ccc(Cl)cc2)cs1)c1ccccc1Cl`: 4.1%.

For the compound `O=C(Nc1nc(-c2ccc(Cl)cc2)cs1)c1ccccc1F`, the maximum inhibition is 3.06% [at 12.5 µM].

For `COc1ccc(Cn2nc(C)cc2OC(=O)c2c(F)cccc2F)cc1`, the maximum inhibition is 1.12% [at 0.39 µM].

Take `C=CCN(C(=O)c1ccccc1Cl)c1nc(-c2ccc(OC)cc2)cs1`: the maximum inhibition was 7.65%.

`O=c1c2cc(I)ccc2nc2n1CCC2`: the maximum inhibition was 5.94%.
